The values below come from PubChem BioAssay AID2314 (National Center for Advancing Translational Sciences (NCATS), 2010).

Each structure is given as a SMILES string. Values joined by “and” are separate entries in the source; they are usually repeats but may differ in a detail not shown here. Equal values may be shown once. Screen size: about 300,000 compounds; about 37,000 (12%) were called active. Many of the other results were omitted from the sample, so actives are more common in it than they were. Values without a mark were called inactive. Rule as the data show it: active = max response mostly above about 13% (no sharp cut-off); inactive = mostly below about 14%.

A short description of this assay: Cycloheximide Counterscreen for Small Molecule Inhibitors of Shiga Toxin. Also: read at 38.3 µM for the half of the compounds with a filed dose; 0% is about no effect. To be noted: cell reporter, cycloheximide protein synthesis inhibition counterscreen; stronger effect = higher value. Background: Counterscreens check selectivity or assay interference.
On to `CCN1C(=NCc2ccc(OC)cc2)N[C@@H](CCc2ccccc2)[C@H](C(=O)NCc2ccc(OC)cc2)[C@H]1C`, for which the max response was -3.38% and 1.66%.
In the case of `O=C(Nc1ccc(Cl)cc1)Nc1nnc(/C=C/c2ccccc2)s1` it was 6.47%; in that of `CCOc1cc(/C=C2\C(=N)N3N=C(C)SC3=NC2=O)ccc1OCCOc1ccccc1`, -1.53%; in that of `COc1ccc(C(=O)NNC(=O)c2cnccn2)cc1[N+](=O)[O-]`, 1.13%.
In the case of `O=C(/C=C/c1cccs1)c1cc(Cl)ccc1OC(=O)N1CCOCC1`, the max response was 23.9% (active).
Next, `Clc1ccc(CN2CCCCCC2)cc1Cl`: -3.66%; `O=C(O)CCCC(=O)Nc1ccc(Oc2cccc(C(F)(F)F)c2)nc1`: 5.78%; `COC(=O)c1c(NC(=O)c2ccc(S(=O)(=O)N3CCOCC3)cc2)sc2c1CCN(C(C)C)C2`: -1.08%.
As to `C[C@H](NC(=O)OC(C)(C)C)c1nnc(SCC(N)=O)o1`, the max response is 1.54%.
On to `O=C(C1CCCN(S(=O)(=O)c2ccc([N+](=O)[O-])cc2)C1)N1CCCCC1` (centres undefined), for which the max response was 1.11%.
Consider `CCCN1C(=O)C(Cc2nc3ccccc3c(=O)n2-c2ccccc2)c2cc(C)ccc21` (centres undefined), for which the max response was -6.23%.
In the case of `CN1C(=O)/C(=C/c2ccc(C(=O)NC3CCCC3)cc2)Oc2ccccc21` it was 7.07%; in that of `COCCCNC(NC(=O)c1ccc(C)cc1)C(Cl)(Cl)Cl` (centres undefined), 0.737%.
In the case of `O=C(Nc1cccc2ccccc12)N1CCC2(CC1)OCCO2` it was 22.3% (active); in that of `Nc1ccc(C(=O)NCc2ccccc2)cc1`, -1.11%; in that of `COc1ccccc1C1/C(=C(/O)c2ccc(C)cc2)C(=O)C(=O)N1Cc1ccco1` (centres undefined), 3.34%.
Next, `O=C(Cc1cccs1)N/N=C/c1ccc(OCc2ccccc2)cc1`: -2.21%.
For the molecule `Cc1csc(NC(=O)NC2(C(F)(F)F)Oc3ccccc3O2)n1`, the max response is 1.16%.
Next, `Cc1cc(Nc2ccccc2)nc(N)n1`: 7.42%; `CCOC(=O)c1cc(=O)c2ccc(OCc3ccccc3)cc2o1`: -0.548%.
Consider `COc1cc(OC)cc(C(=O)NCCSCc2ccc(Cl)cc2)c1`, for which the max response is 11.2%.
Consider `O=C(CSc1nnc(CNC(=O)c2ccc(F)cc2)o1)Nc1ccc2c(c1)OCO2`, for which the max response is -1.02%.
In the case of `COc1ccc2nc(NC(=O)c3ccc(Br)s3)sc2c1` it was 67.5% (active); in that of `O=c1[nH]nc(CSCc2ccccc2Cl)[nH]1`, -2.59%; in that of `Cc1ccc(S(=O)(=O)Nc2nc(C)cc(N/N=C/c3ccc(O)cc3)n2)cc1`, -2.44%.
Next, `c1cnc(N2CCN(c3ccc4ccccc4n3)CC2)nc1`: 53% (active); `CC(NC(=O)COC(=O)c1ccc2c(c1)OCO2)c1ccccc1` (centres undefined): 7.94%; `O=C(NCc1ccncc1)C1CCCN(S(=O)(=O)c2ccc(Br)cc2)C1` (centres undefined): 1.08%.
Take `COc1ccc(-c2cc3n(n2)CCc2nc4ccccc4n2-3)cc1`: the max response was 9.75% (active).
Turning to `CN1CCN(c2cc3c(cc2F)c(=O)c(C(=O)O)cn3CCF)CC1`, the max response was -3.38%.
Next, `COC(=O)C1(C)NC(c2ccc(F)cc2)C2C(=O)N(c3ccccc3)C(=O)C21` (centres undefined): -1.89%.
Next, `CC(NC(=O)Nc1cccc([N+](=O)[O-])c1)c1ccc2c(c1)OCO2` (centres undefined): -0.734%.
`CN1C(=O)/C(=C\c2ccc(-c3ccccc3)o2)SC1=S`: the max response was 9.37% (active).
As to `CC(C)(CCl)C(=O)Nc1ccc(Sc2ccc(F)cc2)cc1`, the max response was 31% (active).
For the molecule `CCn1cc(C(=O)N2CC(C)CC(C)C2)c(=O)c2cc(S(=O)(=O)N3CCCC3)ccc21` (centres undefined), the max response is -2.89%.
As for `O=C(/C=C/c1ccco1)NC(=S)Nc1ccccc1Br`, the max response was 21% (active).
Next, `CC(C)Oc1ccc(/C=C(\NC(=O)/C=C/c2ccco2)C(=O)NCCc2nc3ccccc3[nH]2)cc1`: 5.81%; `CSc1ccccc1NC(=O)CN(C)CC(=O)Nc1ccc(Cl)cc1[N+](=O)[O-]`: 7.28%; `O=C(CNC(=O)c1ccccc1)NCC(=O)OCc1ccc(Cl)cc1`: -2.96%.
In the case of `COc1cccc(/C=N\NC(=O)C2=NNC(=O)C2C)c1O` (centres undefined) it was 32.5% (active).
Regarding `CCN(CC)CCN1C(=O)C2C(C(=O)Nc3ccc(Br)cc3)C3C=CC2(O3)C1C(=O)NC1CCCCC1` (centres undefined), the max response is -5.6%.
For `O=C(Nc1ccccc1C(=O)NCC1CCCO1)c1ccccc1F` (centres undefined), the max response is 14.1%.
On to `CC(C)OCCCNC(=S)N1CCC(C(=O)c2ccc3c(c2)OCCO3)CC1`, for which the max response is -2.67%.
In the case of `C=CCN(N=Nc1cccc([N+](=O)[O-])c1)c1cccc([N+](=O)[O-])c1` it was -2.01%; in that of `COC(=O)N/N=C/c1ccc(-c2ccc(Cl)c(Cl)c2)o1`, 51.5% (active); in that of `C=C1/C(=C\C=C2\CCCC3(C)C2CCC3C(C)/C=C/C(O)C2CC2)CC(O)CC1O` (centres undefined), -6.77%.
`O=C(Nc1cc(C(=O)Nc2ccc(S(=O)(=O)O)cc2)cc(C(=O)Nc2ccc(S(=O)(=O)O)cc2)c1)Nc1cc(C(=O)Nc2ccc(S(=O)(=O)O)cc2)cc(C(=O)Nc2ccc(S(=O)(=O)O)cc2)c1`: the max response was -6.6%.
For the molecule `COCCn1c(=S)[nH]c2cc(C(=O)NCCc3ccc(OC)c(OC)c3)ccc2c1=O`, the max response is -1.71%.
`CNC(=O)N1c2ccccc2C=Cc2ccccc21`: the max response was -2.75%.
In the case of `O=C(c1cc(COc2c(F)cccc2F)on1)N1CCSCC1`, the max response is 54.8% (active).
Next, `CCOCCCNC(=S)Nc1ccc2nc(N3CCN(CC)CC3)cc(C)c2c1`: -1.07%.
For `Cn1cc(S(=O)(=O)Nc2ccc(Cl)cc2Cl)c(=O)n(C)c1=O`, the max response was -2.38%.
Regarding `CCOC(=O)c1sc(/N=C/Nc2nc(C)c(C(=O)OCC)s2)nc1C`, the max response was 10.8%.
For `Cc1ccc(O)c(-c2cc(C(=O)NCc3ccccc3)[nH]n2)c1`, the max response was 11.1%.
Consider `C=CCn1c2ccccc2c2nnc(SCc3[nH]c(=O)[nH]c3C(=O)CCCCC(=O)OCC)nc21`, for which the max response is 2.1%.
For the molecule `CCOc1ccc(CN2CCN(Cc3ccc4cc(F)ccc4n3)CC2CCO)cc1` (centres undefined), the max response was -3.76%.
In the case of `COc1cc([N+](=O)[O-])cc([N+](=O)[O-])c1NC(=O)N1CCOCC1` it was -3.17%.
Next, `Cc1nn(-c2ccccc2)c(-n2cccc2)c1C(=O)O`: -4.68%.
Turning to `CC(C)NS(=O)(=O)c1ccc(NC(=O)c2cccnc2)cc1`, the max response was -3.02%.
